Laboratory results reported in PubChem BioAssay (NCATS).
Records with an inconclusive call do not appear. Entries that show only a call come without a potency. Activity calls are given as the source filed them. Calls follow the shape of the dose curve; as a rule, active = well fitted inhibition curve with a large enough effect; inconclusive = small, poorly fitted or top-dose-only effect; inactive = flat fitted curve, though single readings scatter.

How the values were obtained:
Experiment in all cases: qHTS profiling for inhibitors of Plasmodium falciparum proliferation (AID 504749); also: nearly all actives have a fitted effect of over 60% in size
Conditions in all cases: P. falciparum in erythrocytes, SYBR Green DNA, 72 h; series mostly up to 28.7 µM
DIV17 = test system: DIV17
Method in brief: (§1)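 Infected RBCs, 0.3% parasitemia/2.5% Hct final; cpd 72 h, 37 C, 5% CO2; lysis buffer with saponin/triton/SYBR Green I, o/n RT dark; FI 485/535; norm. to artemisinin (0.29 uM) and DMSO.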

Dd2 = test system: Dd2
Method in brief: as §1

ECU = test system: ECU
Method in brief: as §1

FAB9 = test system: FAB9
Method in brief: as §1

ICS = test system: ICS
Method in brief: as §1

JCK = test system: JCK
Method in brief: as §1

CP286 = test system: CP286
Method in brief: as §1

CP305 = test system: CP305
Method in brief: as §1

CP315 = test system: CP315
Method in brief: as §1

CP325 = test system: CP325
Method in brief: as §1

CP329 = test system: CP329
Method in brief: as §1

CP335 = test system: CP335
Method in brief: as §1

DFO2036 = test system: DFO2036
Method in brief: as §1

DIV14 = test system: DIV14
Method in brief: as §1

DIV30 = test system: DIV30
Method in brief: as §1

GB4 = test system: GB4
Method in brief: as §1

HB3 = test system: HB3
Method in brief: as §1

N140 = test system: N140
Method in brief: as §1

CP291 = test system: CP291
Method in brief: as §1

CP297 = test system: CP297
Method in brief: as §1
Potency is read from the fitted curve at half-maximal effect.

Row | Structure (SMILES) | Potency (DIV17) | Potency (Dd2) | Potency (ECU) | Potency (FAB9) | Potency (ICS) | Potency (JCK) | Potency (CP286) | Potency (CP305) | Potency (CP315) | Potency (CP325) | Potency (CP329) | Potency (CP335) | Potency (DFO2036) | Potency (DIV14) | Potency (DIV30) | Potency (GB4) | Potency (HB3) | Potency (N140) | Potency (CP291) | Potency (CP297)
1 | O=C(O)c1cn(C2CC2)c2cc(N3CCNCC3)c(F)cc2c1=O | inactive | 3.16 µM (active) | inactive | inactive | 3.16 µM (active) | inactive | – | – | – | – | – | – | – | – | – | – | – | – | – | –
2 | COc1nc(N)nc2c1ncn2[C@@H]1O[C@H](CO)[C@@H](O)[C@@H]1O | inactive | inactive | inactive | inactive | inactive | inactive | inactive | inactive | inactive | inactive | inactive | inactive | inactive | inactive | inactive | inactive | inactive | inactive | – | –
3 | CCC(C)(C)c1ccc(CC(C)CN2C[C@@H](C)O[C@@H](C)C2)cc1 (some centres not stated) | inactive | – | inactive | inactive | – | inactive | – | inactive | inactive | inactive | inactive | inactive | inactive | – | inactive | inactive | – | inactive | inactive | inactive
4 | Cc1oc(=O)oc1CN1CCN(c2cc3c(cc2F)c(=O)c(C(=O)O)c2n3C(C)S2)CC1 (configuration not stated) | 16.9 µM (active) | 7.08 µM (active) | 10 µM (active) | – | 7.08 µM (active) | – | 7.94 µM (active) | – | inactive | – | – | 6.01 µM (active) | 7.94 µM (active) | 15.1 µM (active) | – | 7.57 µM (active) | 8.91 µM (active) | – | – | –
5 | COc1cccc(N(C)C(=S)Oc2ccc3c(c2)CCCC3)n1 | inactive | inactive | inactive | inactive | – | inactive | – | inactive | inactive | inactive | inactive | – | inactive | – | – | inactive | inactive | inactive | – | –
6 | CCCc1nc(C)c2c(=O)[nH]c(-c3cc(S(=O)(=O)N4CCN(CC)CC4)ccc3OCC)nn12 | 10.7 µM (active) | inactive | – | inactive | 4.47 µM (active) | inactive | – | inactive | inactive | inactive | inactive | inactive | inactive | 5.36 µM (active) | – | inactive | – | – | inactive | –
